Legend:
Settings in all cases: concentration: 1 μM, replicates: in singlicate; n = 1
CDKL5 = system: CDKL5
CHEK1 = system: CHEK1
CHEK2 = system: CHEK2
CIT = system: CIT
CLK1 = system: CLK1
CLK2 = system: CLK2
CLK3 = system: CLK3
CLK4 = system: CLK4
CSF1R-autoinhibited = system: CSF1R-autoinhibited
CSF1R = system: CSF1R
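Note: KINOMEscan kinase panel screen.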

Row | SMILES | %Inh (CDKL5) [%] | %Inh (CHEK1) [%] | %Inh (CHEK2) [%] | %Inh (CIT) [%] | %Inh (CLK1) [%] | %Inh (CLK2) [%] | %Inh (CLK3) [%] | %Inh (CLK4) [%] | %Inh (CSF1R-autoinhibited) [%] | %Inh (CSF1R) [%]
1 | CNc1nc(-c2ccc3c(N)n[nH]c3c2)cc(N2C[C@@H](C(=O)Nc3ccccc3)CC[C@H]2C)n1 [GSK2298859] | 1 | 0 | 11 | 89 | 33 | 68 | 6 | 43 | 0 | 2
2 | COC(=O)c1cccc(NC(=O)NC2CCN(c3ccnc(Nc4ccc(F)cc4)n3)C2)c1 (stereo not shown) [GSK1379725] | 7 | 0 | 0 | 12 | 10 | 0 | 0 | 10 | 0 | 2
3 | FC(F)(F)c1ccccc1-c1cc(-c2c[nH]nc2-c2ccccn2)ccn1 [GW679396] | 0 | 99.9 | 0 | 41 | 8 | 1 | 0 | 21 | 0 | 0
4 | COc1nccc(-c2c(-c3ccc(F)cc3)ncn2CCCN2CCOCC2)n1 [SB-282852] | 0 | 0 | 0 | 17 | 73 | 0 | 0 | 5 | 41 | 0
5 | COc1ccc(Nc2nccc(NCCNC(=O)Nc3cc(C)ccc3C)n2)cc1 [GSK1379899] | 5 | 5 | 86 | 7 | 23 | 0 | 6 | 57 | 0 | 0
6 | CS(=O)(=O)CCNCc1nc(-c2ccc3ncnc(Nc4ccc(OCc5ccccc5)c(Cl)c4)c3c2)cs1.Cl [GW582764] | 0 | 100 | 30 | 38 | 22 | 0 | 0 | 6 | 48 | 3
7 | CC(=O)c1c(C)c2cnc(Nc3ccc(N4CCNCC4)cn3)nc2n(C2CCCC2)c1=O | 0 | 0 | 16 | 3 | 23 | 0 | 100 | 13 | 7 | 7
8 | O=c1cc(N2CCOCC2)nc2n(Cc3ccccc3F)ccn12 [GSK2297428] | 0 | 9 | 0 | 18 | 36 | 0 | 22 | 54 | 7 | 0
9 | CC(C)c1ccc(O)cc1Nc1ccnc2ccc(C(F)(F)F)cc12 [GW482059] | 0 | 14 | 0 | 25 | 14 | 4 | 0 | 32 | 0 | 0
10 | COc1cccc(C2=C(Nc3cc(Cl)c(O)c(Cl)c3)C(=O)NC2=O)c1 [SB-390767] | 0 | 100 | 0 | 7 | 46 | 0 | 14 | 15 | 0 | 0
11 | CNc1cc(-c2ccc3c(N)n[nH]c3c2)nc(N)n1 [GSK2224810] | 0 | 0 | 84 | 9 | 90.2 | 80 | 18 | 89 | 5 | 3
12 | NS(=O)(=O)c1cccc(N/C=C2\C(=O)Nc3ccc(S(=O)(=O)Cc4c(Cl)cccc4Cl)cc32)c1 [GSK398099] | 0 | 6 | 0 | 22 | 43 | 33 | 4 | 0 | 0 | 3
13 | CC(=O)c1cccc(NC(=O)NC2CCN(c3ccnc(Nc4ccc(F)cc4)n3)C2)c1 (stereo not shown) [GSK1379710] | 0 | 10 | 33 | 29 | 24 | 3 | 14 | 0 | 33 | 18
14 | Fc1ccc(-c2nn3cccc(F)c3c2-c2ccncc2)cc1 [GW475620] | 0 | 0 | 0 | 96.3 | 22 | 0 | 6 | 26 | 0 | 0
15 | Cc1ccc(NC(=O)Nc2ccccc2)cc1-c1ccc(C(=O)Nc2ccncc2)cc1 [GSK1398471] | 11 | 0 | 0 | 93 | 20 | 0 | 7 | 14 | 0 | 84
16 | COC(=O)C(NC(=O)NC1CCN(c2ccnc(Nc3ccc(F)cc3)n2)C1)c1ccccc1 (stereo not shown) [GSK1379712] | 3 | 3 | 37 | 0 | 9 | 0 | 0 | 0 | 34 | 5

Row | SMILES | %Inh (CDKL5) [%] | %Inh (CHEK1) [%] | %Inh (CHEK2) [%] | %Inh (CIT) [%] | %Inh (CLK1) [%] | %Inh (CLK2) [%] | %Inh (CLK3) [%] | %Inh (CLK4) [%] | %Inh (CSF1R-autoinhibited) [%] | %Inh (CSF1R) [%]
17 | Cc1ccc(NC(=O)Nc2ccc(Cl)cc2)cc1-c1ccc(C(=O)Nc2ccncc2)cc1 [GSK1398472] | 0 | 19 | 0 | 89 | 32 | 0 | 14 | 42 | 4 | 87
18 | Nc1ncnc2occ(-c3ccc4c(c3)CCN4C(=O)Cc3cc(F)ccc3F)c12 [GSK2645446] | 0 | 0 | 21 | 0 | 27 | 0 | 0 | 0 | 0 | 17
19 | Cc1ccccc1-c1cc(-c2c[nH]nc2-c2ccccn2)ccn1 [GW680061] | 0 | 85 | 4 | 24 | 15 | 0 | 0 | 15 | 10 | 3
20 | CS(=O)(=O)Cc1ccc(Nc2nccc(-c3c(-c4cccc(NC(=O)C5CCCCC5)c4)nn4ncccc34)n2)cc1 [GSK350559] | 33 | 12 | 0 | 10 | 10 | 10 | 24 | 0 | 35 | 79
21 | Cc1ccccc1Cn1ccn2c(=O)cc(N3CCOCC3)nc12 [GSK2269905] | 3 | 0 | 0 | 3 | 48 | 0 | 28 | 30 | 0 | 26
22 | CCn1c(-c2ccccc2)nc2cnccc21 [SB-733416] | 4 | 29 | 0 | 23 | 17 | 0 | 0 | 3 | 0 | 13
23 | O=c1cc(N2CCOCC2)nc2n(Cc3cccc(Cl)c3Cl)c3ccccc3n12 [GSK2299009] | 7 | 3 | 0 | 21 | 27 | 2 | 1 | 8 | 0 | 28
24 | CCCCc1nn2ncccc2c1-c1ccnc(NC2CC2)n1 [GW684374] | 0 | 0 | 3 | 25 | 40 | 26 | 90.7 | 0 | 0 | 7
25 | Cl.Cl.Cl.N#Cc1ccc(CCNc2nccc(-c3cccc(CN4CCNCC4)c3)n2)cc1 [GSK2137462] | 0 | 0 | 0 | 82 | 17 | 23 | 0 | 15 | 0 | 8
26 | CN1c2ccc(-c3ccc(C(N)=O)cc3)cc2-c2[nH]ncc2S1(=O)=O | 0 | 0 | 49 | 0 | 25 | 70 | 0 | 15 | 17 | 0
27 | Fc1ccc(-c2nc3n(c2-c2ccncc2)CCS3)cc1 [GI98581] | 0 | 0 | 0 | 92.9 | 28 | 0 | 0 | 9 | 0 | 0
28 | COc1ccc(Nc2nccc(N3CCC(NC(=O)C(C)c4ccc(Cl)cc4)CC3)n2)cc1 (stereo not shown) [GSK1379812] | 100 | 0 | 0 | 9 | 13 | 11 | 0 | 9 | 0 | 0
29 | CNC(=O)c1ccc(C)c(-n2c(C)cc(OCc3ccc(F)cc3F)c(Br)c2=O)c1 | 0 | 0 | 0 | 0 | 11 | 0 | 0 | 0 | 0 | 0
30 | COc1cccc(NC(=O)Nc2ccc(C)c(-c3ccc(C(=O)Nc4ccncc4)cc3)c2)c1 [GSK1398474] | 0 | 7 | 0 | 94.8 | 29 | 0 | 65 | 5 | 0 | 86
31 | CS(=O)(=O)CCNCc1nc(-c2ccc3ncnc(Nc4ccc5c(cnn5Cc5ccccc5)c4)c3c2)cs1.Cl.Cl [GW569716] | 14 | 0 | 57 | 34 | 24 | 0 | 1 | 5 | 39 | 0
